In PubChem BioAssay (NCATS):
Inconclusive results are not listed. Active and inactive are the calls of the source. Calls come from the whole dose curve; as a rule, active = well fitted cell-killing curve with a large enough effect; inconclusive = small, poorly fitted or top-dose-only effect, or effect the other way; inactive = flat fitted curve, though single readings scatter.

Tested on: PA-1
Assay: Primary qHTS to identify gynecologic anti-cancer compounds using libraries of approved drugs and bioactive compounds (AID 1345084); note: nearly all actives have a fitted effect of over 55% in size
Settings: Gynecologic cancer cell panel viability, ATPlite luminescence, 48 h; series mostly up to 57.5 µM; activity change, negative = cytotoxicity: at the top concentration
Outline: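 Cell viability after 48 h drug treatment, ATPlite luminescence readout; five doses.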
% is set by controls: 0 for no effect and ±100 for the full control effect.

| Structure (SMILES) | activity change, negative = cytotoxicity |
| --- | --- |
| C[C@]12CCC[C@](C)(C(=O)O)C1CCC13C=C(CO)C(CCC12)C3 (some centres undefined) | 6.36% [at 38.5 µM] (inactive) |
| O=C(c1ccc(C#Cc2cccc(F)c2)cn1)N1CC2CC2C1 (centres undefined) | -0.85% (inactive) |
| C[C@H]1[C@H](C)CC[C@]2(C(=O)O)CC[C@]3(C)C(=CC[C@@H]4[C@@]5(C)C[C@@H](O)[C@H](O)[C@@](C)(CO)[C@@H]5CC[C@]43C)[C@H]12 | -3.53% (inactive) |
| C/C=C/C=C/C(CC(=O)O)Nc1ccc(C=O)cc1 (centres undefined) | -4.86% (inactive) |
| C[C@@H]1O[C@@H](O[C@H]2[C@H](OC(=O)[C@]34CCC(C)(C)C[C@H]3C3=CCC5[C@@]6(C)C[C@H](O)[C@H](O[C@@H]7O[C@H](CO)[C@@H](O[C@@H]8O[C@H](CO)[C@@H](O)[C@H](O)[C@H]8O)[C@H](O)[C@H]7O)[C@@](C)(CO)C6[C@H](O)C[C@@]5(C)[C@]3(C)C[C@H]4O)OC[C@H](O)[C@@H]2O)[C@H](O)[C@H](O)[C@H]1O[C@@H]1OC[C@@H](O)[C@H](O[C@@H]2OC[C@](O)(CO)[C@H]2O)[C@H]1O (some centres undefined) | -7.05% [at 6.55 µM] (inactive) |
| CC(C)(O)c1ccc2c(c1)C(=O)CC1[C@](C)(CO)CCC[C@]21C (some centres undefined) | -4.87% [at 38.5 µM] (inactive) |
| CC(=O)C1CCC2(C)C3=C(CCC12C)C1(C)CCC(=O)C(C)(C)C1CC3 (centres undefined) | -2.93% [at 38.5 µM] (inactive) |
| C[C@@H]1C/C=C/C=C\C=C\C=C\[C@H](O[C@@H]2O[C@H](C)[C@@H](O)[C@H](N)[C@@H]2O)C[C@@H]2O[C@](O)(C[C@@H](O)C[C@H]3O[C@@H]3/C=C/C(=O)O1)C[C@H](O)[C@H]2C(=O)O | -5% [at 25.3 µM] (inactive) |
| COC(=O)C[C@@H]1C(C(=O)O)=CO[C@@H](O[C@@H]2O[C@H](CO)[C@@H](O)[C@H](O)[C@H]2O)/C1=C\COC(=O)/C=C\c1ccccc1 | -1.89% [at 25.3 µM] (inactive) |
| CC1CCC2C(C(=O)O)=CC3C(O)C(C)(C)CC123 (centres undefined) | 35% (inactive) |
| CC(C)(O)/C=C1/C(=O)C(C)(C)C(=O)C(C)(C)C1(O)O[C@@H]1O[C@H](COC(=O)c2cc(O)c(O)c(O)c2)[C@@H](O)[C@H](O)[C@H]1O (some centres undefined) | -8.15% [at 25.3 µM] (inactive) |
| Cc1cc(O)c(C(C)C)cc1O[C@@H]1O[C@H](CO)[C@@H](O)[C@H](O)[C@H]1O | 11.1% [at 38.5 µM] (inactive) |
| O=C1CC(c2ccc([N+](=O)[O-])cc2)=NN1c1ccccc1 | 8.98% (inactive) |
| C=C1[C@H]2[C@H](O[C@@H]3O[C@H](COC(=O)/C=C/c4cc(OC)c(O)c(OC)c4)[C@@H](O)[C@H](O)[C@H]3O)OC=C(C(=O)O)[C@H]2C[C@@H]1O | 14.3% [at 25.3 µM] (inactive) |
| C/C=C(\C)C(=O)OC[C@H]1O[C@H](O[C@H]2O[C@H](CO)[C@@H](OC(=O)/C(C)=C/C)[C@H](O)[C@H]2O[C@@H]2O[C@H](CO)[C@@H](O)[C@H](O)[C@H]2O)[C@H](O[C@@H]2O[C@H](CO)[C@@H](O)[C@H](O)[C@H]2O)[C@@H](O)[C@@H]1O | 33.8% [at 11.6 µM] (inactive) |
| CN1CC[C@@H](NC(=O)Nc2ccc(C#N)cc2)C[C@@H]1c1nc2ccccc2[nH]1 | 6.75% (inactive) |
| O=C(O)c1cc(O[C@@H]2O[C@H](CO[C@@H]3OC[C@@H](O)[C@H](O)[C@H]3O)[C@@H](O)[C@H](O)[C@H]2O)c2ccccc2c1O | 32.5% [at 25.3 µM] (inactive) |
| O=c1ccn(C2OC(CO)C(O)C2O)c(=O)[nH]1 (centres undefined) | 2.01% (inactive) |
| Clc1ccc(CN[C@H]2CCN(c3ncc(Br)cn3)C2)c(Cl)c1 | 0.469% (inactive) |
| C=C1C(=O)OC2/C=C(\C)CC/C=C(\C(=O)O)CC/C=C(\C)CCC12 (centres undefined) | 8.66% [at 38.5 µM] (inactive) |
| C=CC1(C)C=C2C(=O)CC3C(C)(C)CCCC3(C(=O)O)C2(O)CC1 (centres undefined) | 4.65% [at 38.5 µM] (inactive) |
| COc1c(C)c2c(c(O)c1C/C=C(\C)CC/C=C(\C)CCC(=O)O)C(=O)OC2 | 25.1% [at 38.5 µM] (inactive) |
| CNC(=O)COC(=O)NCCC1CCN(c2cccc(C)n2)CC1 | 8.04% (inactive) |
| Cc1nn(C)c(COc2ccc(N3CCN(S(=O)(=O)N(C)C)CC3)cc2)c1-c1cccc2c(CCCOc3cccc4ccccc34)c(C(=O)O)n(CCN3CCOCC3)c12 | -0.166% (inactive) |
| CCCCS(=O)(=O)Nc1ncnc(OCCOc2ncc(Br)cn2)c1-c1ccc(Br)cc1 | 18.4% (inactive) |
| C[C@H]1C[C@H]2[C@@H]3CCC4=CC(=O)C=C[C@]4(C)[C@@]3(F)[C@@H](O)C[C@]2(C)[C@@]1(O)C(=O)COP(=O)(O)O | 4.09% (inactive) |
| CC(C)(O)c1ccc2c(c1)C(O)CC1C(C)(C(=O)O)CCCC21C (centres undefined) | 11.6% [at 38.5 µM] (inactive) |
| COc1cc(CCc2ccccc2)c(C(=O)O)c2c1CC(C(C)(C)O)O2 (centres undefined) | -5.17% [at 38.5 µM] (inactive) |
| CCCCCCc1cccc(NC(=O)[C@H](N)CCP(=O)(O)O)c1 | 2.71% [at 11.6 µM] (inactive) |
